Inconclusive results are not listed. The source made the active and inactive calls. The call rests on the fitted dose curve; in most records, active means well fitted curve in the direction sought with a large enough effect; inconclusive means small, poorly fitted or top-dose-only effect, or effect the other way, or another doubt; inactive means no such curve, though single readings can be large or run the other way.
What follows are compounds tested against Alpha-galactosidase A (Homo sapiens) (UniProt P06280) (assay: Confirmation of Inhibitors of Human alpha-Galactosidase Using Spleen Homogenate). Settings: alpha-galactosidase enzyme activity; series mostly up to 56.2 µM.
Procedure, shortened: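 AC50 values come from Hill-equation fits of normalised 4-methylumbelliferone fluorescence (365/440 nm, read after NaOH/glycine stop). Enzyme source: spleen homogenate; substrate 1 mM final; pH 5.0 citrate buffer; 40 min at 37C; compound titration 0.5 nM–58 uM.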

Chain of Alpha-galactosidase A (Homo sapiens) (P06280 32-429 limits assumed): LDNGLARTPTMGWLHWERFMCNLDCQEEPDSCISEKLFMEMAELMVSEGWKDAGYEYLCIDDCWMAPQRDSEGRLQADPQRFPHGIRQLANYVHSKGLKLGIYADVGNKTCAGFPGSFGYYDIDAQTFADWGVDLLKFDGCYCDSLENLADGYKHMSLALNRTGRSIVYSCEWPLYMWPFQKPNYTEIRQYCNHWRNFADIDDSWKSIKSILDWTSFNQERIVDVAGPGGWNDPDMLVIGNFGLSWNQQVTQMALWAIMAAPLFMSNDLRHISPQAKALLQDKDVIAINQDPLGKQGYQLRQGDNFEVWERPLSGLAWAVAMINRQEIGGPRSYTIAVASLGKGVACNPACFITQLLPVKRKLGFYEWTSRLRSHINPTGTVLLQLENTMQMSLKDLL

outcome, inactive:
Cc1c(OCC(F)(F)F)ccnc1CS(=O)c1nc2ccccc2[nH]1 (configuration not stated)
COc1cc(/C=C/c2ccc3ccccc3n2)cc(OC)c1O
N#Cc1c(-c2ccc(F)cc2)cc(-c2cccnc2)nc1N
Cc1sc(-c2cc3cc(Cl)ccc3oc2=O)nc1-c1ccccc1
Cc1cccn2c(=O)c3cc(C#N)c(=NC(=O)c4cccs4)n(CCCOC(C)C)c3nc12
Cc1ccc(S(=O)(=O)N2CCN(C(=O)C3COc4ccccc4O3)CC2)cc1C (configuration not stated)
Nc1ccc(S(=O)(=O)N2CCOCC2)cc1
COc1ccccc1NC(=O)c1ccc(Br)o1
COc1ccccc1CCNC(=O)C1CCC(=O)N(C2CC2)C1 (configuration not stated)
Cc1cc(/C=N/NC(=O)c2ccc(O)cc2)c(C)n1C1CC1
O=C(c1cccc2ccccc12)N1CCN(S(=O)(=O)c2ccccc2)CC1
CC1CCc2nc(-c3cc4ccc(O)cc4oc3=O)sc2C1 (configuration not stated)
Cc1ccc(N2CC(C(=O)NCc3ccc(C)n3C)CC2=O)cc1 (configuration not stated)
C=C(C)CC(NCc1ccco1)c1ccc(OC)cc1 (configuration not stated)
CN(C)N=C1c2cc(S(=O)(=O)N3CCOCC3)ccc2-c2ccc(S(=O)(=O)N3CCOCC3)cc21
COc1cc(C2C(C(=O)c3ccco3)=C(O)C(=O)N2CC2CCCO2)ccc1O (configuration not stated)
O=C(Cn1c(=O)n(Cc2ccccc2)c(=O)c2sc3ccccc3c21)Nc1ccccc1
Cc1cccc2cc3c(NC(=O)c4ccccn4)nn(C)c3nc12
COC(=O)c1cc(OC)c(OC)cc1NC(=O)CCCCCN1C(=O)CCC1=O
N#Cc1ccccc1S(=O)(=O)N1CCOCC1
O=C(CSc1n[nH]c(-c2ccccc2)n1)c1ccc(O)c(O)c1
O=C(c1cc2c(ccc3ccccc32)oc1=O)N1CCN(CCO)CC1
CC(C)(C)c1ccc(OCC(=O)NC(Cc2c[nH]c3ccccc23)C(=O)O)cc1 (configuration not stated)
Cn1c(-c2ccco2)nc2cc3ccccc3cc21
Cc1cc(/C=N/Nc2ccc([N+](=O)[O-])cn2)c(C)n1-c1ccc(C(=O)O)cc1
CN1CCN(S(=O)(=O)c2ccccc2)CC1
Cn1c(=O)c2sccc2n2c(CCCC(=O)Nc3ccc(F)c(F)c3)nnc12
COC(=O)c1ccccc1S(=O)(=O)N1CCOCC1
COc1cc(-c2cc(N3C(=O)Nc4ccccc4N3O)n[nH]2)cc(OC)c1OC
O=NOc1ccc(/C=C/c2nccc3c2[nH]c2ccccc23)cc1
O=S(=O)(c1ccc2ccccc2c1)N1CCOCC1
Cc1c(C(=O)NCc2ccccc2F)oc2ccccc12
O=S(=O)(c1ccccc1)N1CCN(c2ccccc2)CC1
O=c1oc2ccc3ccccc3c2cc1-c1nc(CCCBr)cs1
CC(C)C[C@H](NC(=O)c1nc[nH]c1C(=O)N[C@@H](CC(C)C)C(=O)OC(C)(C)C)C(=O)OCc1ccccc1
CSc1ccccc1NC(=O)CN(C)CC(=O)NCc1ccccc1
CC1S/C(=N\N=C\c2cccc([N+](=O)[O-])c2)N(C(C)(C)C)C1=O (configuration not stated)

Source: PubChem BioAssay AID2108 (National Center for Advancing Translational Sciences (NCATS), 2009)
